Screening results: PubChem BioAssay, National Center for Advancing Translational Sciences (NCATS)
A selection: hits, their analogues and other compounds. The true share with any hit is near 11%.
PI5P4Ka inh: PI5P4K alpha (human) kinase inhibition; max response, %; PI5P4Kalpha enzyme, ADP-Glo luminescence, 60 min; active compounds read low; P48426; 1.2% of 330,000 active; active means max response of -50% or lower; inconclusive means between -30% and -50%; inactive means -30% or higher; further: value at the top dose of about 77 µM; on the % scale 0 is the no-effect control and ±100 the full control effect
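qHTS, 1536-well: enzyme/substrate mix, compound by pin tool, 5 microM ATP final; RT 60 min; ADP-Glo reagents 1 (45 min) then 2 (30 min); luminescence.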
HP1b binding inh: inhibitors of HP1-beta chromodomain binding to methylated histone tails. AID 540317. AlphaScreen HP1-beta / biotin-H3K9me3 peptide binding. Potency, µM (top dose mostly 114 µM), without a hit: top-dose activity change, negative = inhibition, hits mostly inhibitors. 0.56% of 390,000 active; further: potency means the concentration at half of the fitted maximal effect; nearly all actives have a fitted effect of over 70% in size
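AlphaScreen: HP1-beta (50 nM) preformed 30 min with biotin-H3(1-18)K9me3 peptide (50 nM) in PBS pH 7.4, 0.01% Tween-20. Compound added for 30 min at RT, then streptavidin donor/nickel chelate acceptor beads (10 ug/mL) for 30 min.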
JMJD2A Tudor: inhibitors of human JMJD2A Tudor domain; O75164; AlphaScreen JMJD2A-Tudor / H3K4me3 peptide binding; Potency, µM (series often up to 114 µM), for inactives: at the top dose activity change, negative = inhibition, usual class: inhibitors; 4.4% of 390,000 active; AID 504339; further: potency means the concentration at half of the fitted maximal effect; on the % scale 0 is the no-effect control and ±100 the full control effect; nearly all actives have a fitted effect of over 50% in size
L3MBTL1 block: blocks human L3MBTL1; Q9Y468; AlphaScreen L3MBTL1–H3K9me1 peptide binding; Potency, µM (titrated, usually from 57.1 µM), without a hit: top-dose activity, negative = inhibition, usual class: inhibitors; 0.66% of 230,000 active; further: potency means the concentration at half of the fitted maximal effect; on the % scale 0 is the no-effect control and ±100 the full control effect; nearly all actives have a fitted effect of over 60% in size
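AlphaScreen proximity signal between nickel-chelate acceptor and streptavidin donor beads (final 10 ug/mL) reports binding of 50 nM L3MBTL1 to 75 nM biotin-H3 K9me1 peptide; complex incubated with compounds 30 min at room temperature; cefsulodin titration as control.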
BAZ2B block: inhibitors of human BAZ2B bromodomain. Q9UIF8. AlphaScreen BAZ2B-H3K14Ac peptide displacement. Potency, µM (doses to about 114 µM), for inactives: at the top dose activity change, negative = inhibition, hits mostly inhibitors. 4.4% of 360,000 active; further: potency means the concentration at half of the fitted maximal effect; on the % scale 0 is the no-effect control and ±100 the full control effect; nearly all actives have a fitted effect of over 60% in size
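AlphaScreen displacement: compounds (up to 110uM) incubated 30 min at room temperature with a preformed 50 nM BAZ2B/50 nM biotinylated H3K14Ac peptide complex in PBS pH 7.4 with Tween-20. Donor and acceptor beads at 10 ug/mL final added, 20 min light-protected before reading.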
G9a block: blocks human histone lysine methyltransferase G9a | Q96KQ7 | G9a H3K9 monomethylation, AlphaScreen, 2 h | Potency, µM (highest dose often 102 µM), for inactives: at the top dose activity, negative = inhibition, hits mostly inhibitors | 8.8% of 350,000 active; further: potency means the concentration at half of the fitted maximal effect; on the % scale 0 is the no-effect control and ±100 the full control effect; nearly all actives have a fitted effect of over 75% in size
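Signal arises when biotinylated H3K9 peptide, once monomethylated, bridges streptavidin donor and antibody-captured acceptor beads. Enzyme at 20 nM was preincubated 15 min with test compounds; peptide 500 nM and SAM 20 uM then reacted for 2 h.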
Active calls of the source: *; [ ] = remark or other dose. Unless noted, the call rests on the fitted dose curve; in most records, active means well fitted inhibition curve with a large enough effect; inconclusive means small, poorly fitted or top-dose-only effect; inactive means no such curve, though single readings can be large or run the other way.

`CCCC(=O)NC(C)c1nc2ccccc2n1Cc1ccccc1` (centres undefined) gave HP1b binding inh 25%, JMJD2A Tudor -3%, BAZ2B block -3% and G9a block 10%[59 µM].
Screening CN1CCN(c2ncc3nc(-c4cc(F)cc(F)c4)c(=O)n(CCc4ccccc4)c3n2)CC1 returned G9a block -8%[0.501 µM].
`CC(=O)NNC(=O)c1ccncc1` gave HP1b binding inh 50%, JMJD2A Tudor -7%, L3MBTL1 block 14%, BAZ2B block 4% and G9a block -5%[59 µM].
`CN(C(=O)CSc1nnc2ccccn12)c1c(N)n(Cc2ccccc2)c(=O)[nH]c1=O` gave PI5P4Ka inh 2, HP1b binding inh inconclusive, JMJD2A Tudor -14%, L3MBTL1 block 6%, BAZ2B block -1% and G9a block 35µM*.
`CCOC(=O)c1ccc(NC(=O)CC2OCCN(CC)C2=O)cc1` (centres undefined) gave PI5P4Ka inh -8, HP1b binding inh 29%, JMJD2A Tudor -25%, L3MBTL1 block -19%, BAZ2B block -16% and G9a block inconclusive.
For COc1ccccc1C(c1nnnn1CCc1ccccc1)N1CCN(c2ccccc2)CC1 (centres undefined) the results were PI5P4Ka inh 0, HP1b binding inh -1%, JMJD2A Tudor -14%, L3MBTL1 block -5%, BAZ2B block -29% and G9a block inconclusive.
Screening CC(/C=C1\SC(=S)N(CCCC(=O)Nc2ccc(C(=O)O)cc2)C1=O)=C\c1ccccc1 returned PI5P4Ka inh inconclusive, HP1b binding inh -28%, JMJD2A Tudor inconclusive, L3MBTL1 block -4%, BAZ2B block 40µM* and G9a block 13µM*.
For Clc1cccc(OCCCn2ccnc2)c1 the results were PI5P4Ka inh -1, HP1b binding inh 11%, JMJD2A Tudor -9%, L3MBTL1 block -4% and BAZ2B block -8%.
Screening COc1ccc(/C=C/c2nc(S(=O)(=O)c3ccccc3)c(NCCCN(C)C)o2)cc1OC returned PI5P4Ka inh -1, HP1b binding inh 63%, JMJD2A Tudor -8%, BAZ2B block -6% and G9a block 79µM*.
`O=C(COC(=O)c1ccccc1OC(F)F)Nc1ccc2[nH]c(=O)[nH]c2c1` gave PI5P4Ka inh -2, HP1b binding inh 11%, JMJD2A Tudor -19%, L3MBTL1 block 13%, BAZ2B block -6% and G9a block 40µM*.
O=C(O)c1cc([N+](=O)[O-])cc2c1nnn2O was read as PI5P4Ka inh -67*, HP1b binding inh -22%, JMJD2A Tudor -27%, L3MBTL1 block -26% and G9a block inconclusive.
Screening CC(C)(C)NC(=O)C(c1ccc(O)cc1)N(Cc1ccco1)C(=O)Cn1nnc(-c2cccs2)n1 (centres undefined) returned HP1b binding inh 2%, JMJD2A Tudor inconclusive, L3MBTL1 block -4%, BAZ2B block -32% and G9a block 20µM*.
Screening COc1cccc(CN2CCN(C(=O)c3cccc4ccccc34)CC2)c1 returned PI5P4Ka inh -1, HP1b binding inh inconclusive, JMJD2A Tudor 28µM*, L3MBTL1 block -6% and BAZ2B block -36%[57.1 µM].
`C=CCN(CC=C)C(=O)COC(=O)c1ccc(Sc2ncn[nH]2)c([N+](=O)[O-])c1` gave PI5P4Ka inh -22, HP1b binding inh -1%, JMJD2A Tudor -21%, BAZ2B block inconclusive and G9a block 28µM*.
CC1(C)N=C(c2ccc(F)cc2)C(=O)N1CC(=O)Nc1ccccc1Cl was read as HP1b binding inh 42%, JMJD2A Tudor 2%, BAZ2B block -2% and G9a block 16%[59 µM].
COC(=O)C(C)Sc1nc2c(c(=O)[nH]c(=O)n2C)n1CCC(C)C (centres undefined) was read as PI5P4Ka inh 3, HP1b binding inh 20%, JMJD2A Tudor 9%, L3MBTL1 block 3%, BAZ2B block -6% and G9a block -10%[59 µM].
COCCn1c(C)cc(O)c(C(c2ccccc2)N2CCN(c3ccccc3)CC2)c1=O (centres undefined) was read as HP1b binding inh 27%[57 µM], JMJD2A Tudor 8%, BAZ2B block 3% and G9a block inconclusive.
For O=C(C1CCN(Cc2ccc(F)cc2)CC1)N(CCc1ccccc1)Cc1ccccc1 the results were PI5P4Ka inh 3, HP1b binding inh inconclusive, JMJD2A Tudor 6.3µM*, L3MBTL1 block 1%, BAZ2B block inconclusive and G9a block 13µM*.
`O=C(NCCS(=O)(=O)N1CCC2(CC1)OCCO2)c1ccc(F)cc1` gave PI5P4Ka inh 1, HP1b binding inh 47%, JMJD2A Tudor 4%, L3MBTL1 block -3%, BAZ2B block 0% and G9a block 0%[0.501 µM].
O=C(NCc1cccc(Br)c1)c1cccn1-c1nnc(N2CCCCC2)s1 was read as HP1b binding inh -18%, JMJD2A Tudor -35%, BAZ2B block -9% and G9a block -9%[59 µM].
For COc1ccccc1Cn1c(=S)[nH]c2cc(C(=O)NCC3CCCO3)ccc2c1=O (centres undefined) the results were PI5P4Ka inh -12, HP1b binding inh 13%, JMJD2A Tudor -9%, BAZ2B block 3% and G9a block -9%.
Screening CCc1ccccc1NC(=O)COc1ccc(C(=S)N2CCCC2)cc1 returned PI5P4Ka inh 3, HP1b binding inh -7%, JMJD2A Tudor 71µM*, L3MBTL1 block 30%, BAZ2B block -21% and G9a block -35%.
For Oc1c(Cl)cc(Cl)cc1Sc1cc(Cl)cc(Cl)c1O the results were L3MBTL1 block -11%, BAZ2B block 50µM* and G9a block inconclusive.
Screening CCOC(=O)Cc1csc(NC(=O)Cc2ccc(Cl)cc2)n1 returned PI5P4Ka inh -1, HP1b binding inh -1%, JMJD2A Tudor -5%, L3MBTL1 block -7%, BAZ2B block -1% and G9a block 27%.
For Cc1cc(C)c2sc(N(CCN(C)C)C(=O)c3ccc4ccccc4c3)nc2c1 the results were PI5P4Ka inh -1, HP1b binding inh -26%[57 µM], JMJD2A Tudor 22µM*, BAZ2B block inconclusive and G9a block 35µM*.
For C[N+](C)(C)CC(=O)N/N=C/c1c2ccccc2cc2ccccc12 the results were PI5P4Ka inh 1, HP1b binding inh 42%, JMJD2A Tudor inconclusive, BAZ2B block 56µM* and G9a block 35µM*.
`Cc1ccc(NC(=O)COC(=O)c2sccc2C)cc1S(=O)(=O)N1CCOCC1` gave PI5P4Ka inh 2, HP1b binding inh 43%, JMJD2A Tudor -10%, L3MBTL1 block 11%, BAZ2B block 1% and G9a block 50µM*.
O=C1c2ccccc2C(=O)N1OS(=O)(=O)c1ccc(F)cc1 was read as PI5P4Ka inh 1, HP1b binding inh 41%, JMJD2A Tudor 9%, BAZ2B block -32% and G9a block 2.2µM*.
`Cc1cccc2c(N=Nc3ccccc3)c(O)[nH]c12` gave PI5P4Ka inh -1, HP1b binding inh 7%, JMJD2A Tudor -10%, BAZ2B block 3% and G9a block 40µM*.
O=C(Cc1ccc(F)cc1)Nc1cccc(-c2nc3cccnc3s2)c1 was read as HP1b binding inh 15%, JMJD2A Tudor -17%, BAZ2B block -2% and G9a block -36%[59 µM].
Screening CN(C)CCNC(=S)Nc1ccc(-c2nc3ccccc3[nH]2)cc1 returned PI5P4Ka inh -11, HP1b binding inh 55%, JMJD2A Tudor -15%, L3MBTL1 block 12%, BAZ2B block -8% and G9a block 50µM*.
